This passage reports composite z-score and z-score results from PubChem BioAssay.

Active and inactive are the calls of the source. Unless noted, how the calls were made is not given here.

In assay [1] the test system is XIP peptide (Xip251-270) binding. The experiment in a line: XIP fragment 251-270 binding compounds – biochemical, small-molecule microarray, fluorescence 635/667 nm, 0.1 µg/mL protein, primary screen (AID 1182). The conditions noted are these: fluorescent protein binding, 635 nm, higher = more signal, called active from +8 up or from −8 down.
A further assay has as its system XIP peptide (Xip251-270). The experiment in a line: compounds binding XIP fragment 251-270 – biochemical, small-molecule microarray, fluorescence 635/667 nm, 0.5 µg/mL protein, primary screen (AID 1183). To be noted: fluorescence 635 nm, higher = more signal.
The nature of assay [2]: blood-stage malaria parasite viability loss – strain 3D7, DAPI fluorescence, 100 nL, primary screen (AID 1184).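 Further: parasites grown inside human red blood cells in medium with human serum.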 To be noted: P. falciparum 3D7 growth, 3 d, higher = more signal.
The target of assay [3] is Homeobox protein Hox-A13 (Mus musculus) (UniProt Q62424). Description: disruptors of Hoxa13 oligonucleotide interaction – biochemical, fluorescence polarization, labeled oligonucleotide, primary screen (AID 1185). The conditions noted are these: Hoxa13:DNA binding, 15 min, higher = more signal, called active from +8 up or from −8 down. (In general: Fluorescence polarisation rises when a labelled molecule tumbles more slowly, as on binding a larger partner.)

A short description of assay [4]: blockers of DNA damage checkpoint Chk1 activation – imaging, HeLa, hydroxyurea, phospho-Chk1 antibody, percent positive cells, primary screen (AID 1186). The conditions noted are these: hydroxyurea-induced phospho-Chk1 immunofluorescence imaging, higher = more signal.
Assay [5] in a line: blockers of DNA damage checkpoint Chk1 activation – imaging, HeLa, hydroxyurea, phospho-Chk1 nuclear intensity, primary screen (AID 1187). The conditions noted are these: hydroxyurea-induced phospho-Chk1 immunofluorescence imaging, higher = more signal.

Sequence of Homeobox protein Hox-A13 (Mus musculus) (Q62424 whole entry, looked up): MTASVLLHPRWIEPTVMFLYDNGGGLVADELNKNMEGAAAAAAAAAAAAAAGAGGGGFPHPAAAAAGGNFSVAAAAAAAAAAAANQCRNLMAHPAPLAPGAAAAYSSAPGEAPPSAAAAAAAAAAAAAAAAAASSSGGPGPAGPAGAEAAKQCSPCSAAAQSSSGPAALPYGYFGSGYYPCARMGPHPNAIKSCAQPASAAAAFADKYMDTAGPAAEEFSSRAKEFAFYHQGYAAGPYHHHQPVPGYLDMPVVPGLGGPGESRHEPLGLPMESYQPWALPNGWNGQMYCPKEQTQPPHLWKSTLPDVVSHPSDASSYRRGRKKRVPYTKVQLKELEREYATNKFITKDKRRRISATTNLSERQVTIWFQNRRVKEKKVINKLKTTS

Consider `COc1ccc([Si](C)(C)[C@H]2[C@H](CC(=O)N3CCC[C@H]3CO)O[C@@]3(C(=O)N(Cc4ccc(N5C(=O)c6cccc7cccc5c67)cc4)c4ccccc43)[C@@H]2C)cc1`, for which the results for the composite z-score (in assay [1]; in the assay on XIP peptide (Xip251-270)) were 0.531 (inactive) and 0.803, respectively. Also, the z-score in assay [2] is -1.95; in assay [3], -3.9 (inactive); in assay [4], 0.171 (inactive); in assay [5], -0.4 (inactive).

On to `CO[C@H]1O[C@H](CO)[C@@H](OC(=O)c2ccc(Br)cc2)[C@@H]2OC(=O)[C@H](Cc3cccc(Br)c3)C/C=C/C[C@@H](Cc3cccc(Br)c3)C(=O)O[C@@H]12`, for which the values for the composite z-score (in assay [1]; with XIP peptide (Xip251-270)) were 1.69 (inactive) and 0.675, respectively. Further, the z-score in assay [2] is -0.706; in assay [3], -2.82 (inactive); in assay [4], 0.373 (inactive); in assay [5], 0.574 (inactive).

`COCCOC(=O)N1C(=O)[C@@]2(c3cc(C#CCNC(N)=O)ccc31)[C@H](C(N)=O)[C@H]1C(=O)O[C@H](c3ccccc3)[C@H](c3ccccc3)N1[C@@H]2c1ccc(OCCO)cc1`: the composite z-score in assay [1] is -0.0439 (inactive); with XIP peptide (Xip251-270) it was 0.549. The z-score was 0.101 in assay [2], -2.08 (inactive) in assay [3], 0.358 (inactive) in assay [4] and 0.489 (inactive) in assay [5].

Take `O=C(CS)NCCCCCNC(=O)[C@@H]1C[C@@H]2C(=O)N3CCC[C@H]3C(=O)N2[C@@H]1c1ccc(O)cc1`: the composite z-score in assay [1] was 0.262 (inactive); with XIP peptide (Xip251-270) it was 0.716. Also, the z-score in assay [2] is 0.924; in assay [3], -2.66 (inactive); in assay [4], 0.0756 (inactive); in assay [5] it was 0.0698 (inactive).

On to `COCCOC(=O)N1C(=O)[C@@]2(c3cc(C#CCCO)ccc31)[C@H](c1ccc(OCCO)cc1)N1[C@H](c3ccccc3)[C@H](c3ccccc3)OC(=O)[C@H]1[C@@H]2C(=O)N1CCc2cc(OC)c(OC)cc2C1`, for which the composite z-score in assay [1] was 0.311 (inactive); in the assay on XIP peptide (Xip251-270) it was 0.736. In addition, the z-score in assay [2] is -1.87; in assay [3] it was 2.71 (inactive); in assay [4] it was -0.209 (inactive); in assay [5], 0.0256 (inactive).

Take `Cc1ccc(N2C(=O)c3ccccc3[C@](C)(C(=O)NC(C)C)[C@@H]2c2ccc(CO)cc2)nc1`: the composite z-score was -0.224 (inactive) in assay [1] and 0.677 in the assay on XIP peptide (Xip251-270). For the same molecule, the z-score in assay [2] is -0.736; in assay [3] it was -0.858 (inactive); in assay [4] it was 0.0932 (inactive); in assay [5], 0.205 (inactive).

For `COc1ccc([Si](C)(C)[C@@H]2[C@@H](CCO)O[C@]3(C(=O)N(Cc4ccccc4)c4ccc(N5CCCCC5=O)cc43)[C@H]2C)cc1`, the composite z-score was 2.38 (inactive) in assay [1] and 0.565 with XIP peptide (Xip251-270). The z-score in assay [2] is -2.89; in assay [3], -4.29 (inactive); in assay [4], -1.71 (inactive); in assay [5] it was -1.73 (inactive).

Take `O=C(C=C(CC(O)c1cccc(Cl)c1)OCCF)OCCF` (stereo unspecified): the composite z-score in assay [1] is 0.0562 (inactive); with XIP peptide (Xip251-270), -1.21. Further, the z-score was 0.186 in assay [2], -1.34 (inactive) in assay [3], -0.608 (inactive) in assay [4] and -0.48 (inactive) in assay [5].

For `COc1cc(NN2C(C(O)c3ccc(I)cc3)C=CC3C(=O)N(C)C(=O)C32)cc(OC)c1OC` (stereo unspecified), the values for the composite z-score (in assay [1]; with XIP peptide (Xip251-270)) were 1.42 (inactive) and -0.064, respectively. Moreover, the z-score in assay [2] is -0.336; in assay [3], -1.63 (inactive); in assay [4], -0.297 (inactive); in assay [5], -0.449 (inactive).

On to `COC(=O)[C@]1(Cc2ccccc2N=[N+]=[N-])N=C(c2ccc(OCCCO)cc2)O[C@@H]1c1ccccc1`, for which the composite z-score is 0.857 (inactive) in assay [1] and 0.797 with XIP peptide (Xip251-270). The z-score in assay [2] was -1.44; in assay [3] it was -2.09 (inactive); in assay [4], -0.88 (inactive); in assay [5], -1.26 (inactive).

For the molecule `O=C1OCCC=C[C@H]2OC34C=CCN(Cn5nnc6ccccc65)C(=O)[C@H]3N(CCCCCO)C(=O)[C@@H]4C12` (stereo partly specified), the composite z-score was 0.282 (inactive) in assay [1] and -0.75 with XIP peptide (Xip251-270). Besides, the z-score was 0.561 in assay [2], -4.63 (inactive) in assay [3], 1.09 (inactive) in assay [4] and 1.08 (inactive) in assay [5].

For the molecule `COc1cc2c(cc1OC)CN(C(=O)[C@@H]1[C@H]3C(=O)O[C@H](c4ccccc4)[C@H](c4ccccc4)N3[C@H](c3ccc(OCCO)cc3)[C@@]13C(=O)Nc1ccc(C#CCCO)cc13)CC2`, the composite z-score is 1.17 (inactive) in assay [1] and 0.75 in the assay on XIP peptide (Xip251-270). Further, the z-score is -2.12 in assay [2], 3.49 (inactive) in assay [3], 0.0699 (inactive) in assay [4] and 0.595 (inactive) in assay [5].

On to `COc1ccc(C(=O)Nc2ccc(CN3C(=O)[C@@]4(O[C@@H](CC(=O)N5Cc6ccccc6C[C@H]5CO)[C@H]([Si](C)(C)c5ccc(OC)cc5)[C@H]4C)c4ccccc43)cc2)cc1`, for which the composite z-score was 1.38 (inactive) in assay [1] and 0.701 with XIP peptide (Xip251-270). For the same molecule, the z-score is -1.23 in assay [2], -2.48 (inactive) in assay [3], 0.175 (inactive) in assay [4] and 0.514 (inactive) in assay [5].

Regarding `COc1ccc(C(=O)Nc2ccc3c(c2)[C@]2(O[C@@H](CCO)[C@H]([Si](C)(C)c4ccc(OC)cc4)[C@H]2C)C(=O)N3Cc2ccccc2)cc1`, the composite z-score in assay [1] was 0.439 (inactive); with XIP peptide (Xip251-270) it was 0.45. For the same molecule, the z-score is -2.88 in assay [2], -1.01 (inactive) in assay [3], -0.583 (inactive) in assay [4] and -0.644 (inactive) in assay [5].

As for `C=C(COC)C(=O)CC[C@H](OC(=O)c1ccccc1-c1ccccc1C(=O)O)c1ccc(CO)o1`, the composite z-score is 1.28 (inactive) in assay [1] and 0.393 with XIP peptide (Xip251-270). Also, the z-score in assay [2] was 0.399; in assay [3], -6.22 (inactive); in assay [4], 0.44 (inactive); in assay [5], -0.37 (inactive).

As for `[N-]=[N+]=Nc1ccccc1[C@@H]1OC(c2ccc(OCCCO)cc2)=N[C@]1(CCS(=O)(=O)c1ccccc1)C(=O)NCc1ccccc1`, the values for the composite z-score (in assay [1]; with XIP peptide (Xip251-270)) were 1.44 (inactive) and 0.629, respectively. Also, the z-score in assay [2] was -2.27; in assay [3], -1.05 (inactive); in assay [4], -0.228 (inactive); in assay [5], -0.184 (inactive).
